# Results taken from paper PMC11006913.
# Where a chain is given by its changes, count along the chain named.
# Tests used:
# Experiment in all cases: PBM; 200 nM protein, PBS
# Conditions in all cases: dsDNA, one strand shown
# SIX6 [1] = molecular target: T1, SIX6 (Homo sapiens, UniProt O95475 114-200, L167I)
# T1 sequence: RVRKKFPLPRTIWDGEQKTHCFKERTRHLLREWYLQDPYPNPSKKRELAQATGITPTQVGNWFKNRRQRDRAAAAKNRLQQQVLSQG
# SIX6 [2] = molecular target: T2, SIX6 (Homo sapiens, UniProt O95475 114-200, L143V)
# T2 sequence: T1 sequence with L30V, I54L
# SIX6 [3] = molecular target: T3, SIX6 (Homo sapiens, UniProt O95475 114-200, H141N)
# T3 sequence: T1 sequence with H28N, I54L
# SIX6 [4] = molecular target: T4, SIX6 (Homo sapiens, UniProt O95475 114-200, T165P)
# T4 sequence: T1 sequence with T52P, I54L
# SIX6 [5] = molecular target: T5, SIX6 (Homo sapiens, UniProt O95475 114-200, L167M)
# T5 sequence: T1 sequence with I54M
# SIX6 [6] = molecular target: T6, SIX6 (Homo sapiens, UniProt O95475 114-200, L143M)
# T6 sequence: T1 sequence with L30M, I54L
# SIX6 [7] = molecular target: T7, SIX6 (Homo sapiens, UniProt O95475 114-200, L143I)
# T7 sequence: T1 sequence with L30I, I54L
# SIX6 [8] = molecular target: T8, SIX6 (Homo sapiens, UniProt O95475 114-200, T165G)
# T8 sequence: T1 sequence with T52G, I54L
# SIX6 [9] = molecular target: T9, SIX6 (Homo sapiens, UniProt O95475 114-200, T139Q)
# T9 sequence: T1 sequence with T26Q, I54L
# SIX6 [10] = molecular target: T10, SIX6 (Homo sapiens, UniProt O95475 114-200, T165A)
# T10 sequence: T1 sequence with T52A, I54L
# SIX6 [11] = molecular target: T11, SIX6 (Homo sapiens, UniProt O95475 114-200, L167V)
# T11 sequence: T1 sequence with I54V
# SIX6 [12] = molecular target: T12, SIX6 (Homo sapiens, UniProt O95475 114-200)
# T12 sequence: T1 sequence with I54L
# SIX6 [13] = molecular target: T13, SIX6 (Homo sapiens, UniProt O95475 114-200, T165I)
# T13 sequence: T1 sequence with T52I, I54L
# HOXA2 [14] = molecular target: HOXA2 (Homo sapiens, UniProt O43364 129-215, R185T)
# Chain of HOXA2 (Homo sapiens, UniProt O43364 129-215, R185T) (O43364 129-215 R185T): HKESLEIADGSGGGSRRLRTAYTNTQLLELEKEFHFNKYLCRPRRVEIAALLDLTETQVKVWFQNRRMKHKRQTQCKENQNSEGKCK
# HOXA2 [15] = molecular target: HOXA2 (Homo sapiens, UniProt O43364 129-215, R185K)
# Chain of HOXA2 (Homo sapiens, UniProt O43364 129-215, R185K) (O43364 129-215 R185K): as the sequence (O43364 129-215 R185T) above, with T57K counted along it
# HOXA2 [16] = molecular target: HOXA2 (Homo sapiens, UniProt O43364 129-215, Y150S)
# Chain of HOXA2 (Homo sapiens, UniProt O43364 129-215, Y150S) (O43364 129-215 Y150S): as the sequence (O43364 129-215 R185T) above, with Y22S, T57R counted along it
# HOXA2 [17] = molecular target: HOXA2 (Homo sapiens, UniProt O43364 129-215)
# Chain of HOXA2 (Homo sapiens, UniProt O43364 129-215) (O43364 129-215): as the sequence (O43364 129-215 R185T) above, with T57R counted along it
Sequence,binding signal (SIX6 [1]),binding signal (SIX6 [2]),binding signal (SIX6 [3]),binding signal (SIX6 [4]),binding signal (SIX6 [5]),binding signal (SIX6 [6]),binding signal (SIX6 [7]),binding signal (SIX6 [8]),binding signal (SIX6 [9]),binding signal (SIX6 [10]),binding signal (SIX6 [11]),binding signal (SIX6 [12]),binding signal (SIX6 [13]),binding signal (HOXA2 [14]),binding signal (HOXA2 [15]),binding signal (HOXA2 [16]),binding signal (HOXA2 [17])
CAGCGCCG,"8.83 upbm affinity estimate (log intensity, higher = more binding, comparable within an allelic series)","8.75 upbm affinity estimate (log intensity, higher = more binding, comparable within an allelic series)","8.78 upbm affinity estimate (log intensity, higher = more binding, comparable within an allelic series)","8.87 upbm affinity estimate (log intensity, higher = more binding, comparable within an allelic series)","8.78 upbm affinity estimate (log intensity, higher = more binding, comparable within an allelic series)","8.76 upbm affinity estimate (log intensity, higher = more binding, comparable within an allelic series)","8.8 upbm affinity estimate (log intensity, higher = more binding, comparable within an allelic series)","8.83 upbm affinity estimate (log intensity, higher = more binding, comparable within an allelic series)","8.77 upbm affinity estimate (log intensity, higher = more binding, comparable within an allelic series)","8.74 upbm affinity estimate (log intensity, higher = more binding, comparable within an allelic series)","8.79 upbm affinity estimate (log intensity, higher = more binding, comparable within an allelic series)","8.78 upbm affinity estimate (log intensity, higher = more binding, comparable within an allelic series)","8.74 upbm affinity estimate (log intensity, higher = more binding, comparable within an allelic series)",,,,
CGGCTTCC,"9 upbm affinity estimate (log intensity, higher = more binding, comparable within an allelic series)","8.76 upbm affinity estimate (log intensity, higher = more binding, comparable within an allelic series)","8.87 upbm affinity estimate (log intensity, higher = more binding, comparable within an allelic series)","8.79 upbm affinity estimate (log intensity, higher = more binding, comparable within an allelic series)","8.83 upbm affinity estimate (log intensity, higher = more binding, comparable within an allelic series)","9 upbm affinity estimate (log intensity, higher = more binding, comparable within an allelic series)","8.88 upbm affinity estimate (log intensity, higher = more binding, comparable within an allelic series)","9 upbm affinity estimate (log intensity, higher = more binding, comparable within an allelic series)","9.03 upbm affinity estimate (log intensity, higher = more binding, comparable within an allelic series)","8.96 upbm affinity estimate (log intensity, higher = more binding, comparable within an allelic series)","8.89 upbm affinity estimate (log intensity, higher = more binding, comparable within an allelic series)","8.96 upbm affinity estimate (log intensity, higher = more binding, comparable within an allelic series)","8.91 upbm affinity estimate (log intensity, higher = more binding, comparable within an allelic series)",,,,
CTGGCCCA,"8.9 upbm affinity estimate (log intensity, higher = more binding, comparable within an allelic series)","8.81 upbm affinity estimate (log intensity, higher = more binding, comparable within an allelic series)","8.95 upbm affinity estimate (log intensity, higher = more binding, comparable within an allelic series)","8.96 upbm affinity estimate (log intensity, higher = more binding, comparable within an allelic series)","8.89 upbm affinity estimate (log intensity, higher = more binding, comparable within an allelic series)","8.86 upbm affinity estimate (log intensity, higher = more binding, comparable within an allelic series)","8.87 upbm affinity estimate (log intensity, higher = more binding, comparable within an allelic series)","8.92 upbm affinity estimate (log intensity, higher = more binding, comparable within an allelic series)","8.93 upbm affinity estimate (log intensity, higher = more binding, comparable within an allelic series)","8.92 upbm affinity estimate (log intensity, higher = more binding, comparable within an allelic series)","8.88 upbm affinity estimate (log intensity, higher = more binding, comparable within an allelic series)","8.94 upbm affinity estimate (log intensity, higher = more binding, comparable within an allelic series)","8.95 upbm affinity estimate (log intensity, higher = more binding, comparable within an allelic series)","7.24 upbm affinity estimate (log intensity, higher = more binding, comparable within an allelic series)","10.3 upbm affinity estimate (log intensity, higher = more binding, comparable within an allelic series)","10.4 upbm affinity estimate (log intensity, higher = more binding, comparable within an allelic series)","7.1 upbm affinity estimate (log intensity, higher = more binding, comparable within an allelic series)"
CGATATCC,"11.1 upbm affinity estimate (log intensity, higher = more binding, comparable within an allelic series)","10.2 upbm affinity estimate (log intensity, higher = more binding, comparable within an allelic series)","11.1 upbm affinity estimate (log intensity, higher = more binding, comparable within an allelic series)","9.62 upbm affinity estimate (log intensity, higher = more binding, comparable within an allelic series)","10.6 upbm affinity estimate (log intensity, higher = more binding, comparable within an allelic series)","10.9 upbm affinity estimate (log intensity, higher = more binding, comparable within an allelic series)","10.3 upbm affinity estimate (log intensity, higher = more binding, comparable within an allelic series)","11.1 upbm affinity estimate (log intensity, higher = more binding, comparable within an allelic series)","11.2 upbm affinity estimate (log intensity, higher = more binding, comparable within an allelic series)","11 upbm affinity estimate (log intensity, higher = more binding, comparable within an allelic series)","10.9 upbm affinity estimate (log intensity, higher = more binding, comparable within an allelic series)","11 upbm affinity estimate (log intensity, higher = more binding, comparable within an allelic series)","10.9 upbm affinity estimate (log intensity, higher = more binding, comparable within an allelic series)",,,,
GCCGCCCC,"9.02 upbm affinity estimate (log intensity, higher = more binding, comparable within an allelic series)","9.06 upbm affinity estimate (log intensity, higher = more binding, comparable within an allelic series)","8.99 upbm affinity estimate (log intensity, higher = more binding, comparable within an allelic series)","9.17 upbm affinity estimate (log intensity, higher = more binding, comparable within an allelic series)","9.05 upbm affinity estimate (log intensity, higher = more binding, comparable within an allelic series)","9.03 upbm affinity estimate (log intensity, higher = more binding, comparable within an allelic series)","8.92 upbm affinity estimate (log intensity, higher = more binding, comparable within an allelic series)","9.03 upbm affinity estimate (log intensity, higher = more binding, comparable within an allelic series)","8.98 upbm affinity estimate (log intensity, higher = more binding, comparable within an allelic series)","9.08 upbm affinity estimate (log intensity, higher = more binding, comparable within an allelic series)","8.99 upbm affinity estimate (log intensity, higher = more binding, comparable within an allelic series)","8.93 upbm affinity estimate (log intensity, higher = more binding, comparable within an allelic series)","9.05 upbm affinity estimate (log intensity, higher = more binding, comparable within an allelic series)",,,,
AGGATATC,"11.1 upbm affinity estimate (log intensity, higher = more binding, comparable within an allelic series)","10.2 upbm affinity estimate (log intensity, higher = more binding, comparable within an allelic series)","11.1 upbm affinity estimate (log intensity, higher = more binding, comparable within an allelic series)","9.73 upbm affinity estimate (log intensity, higher = more binding, comparable within an allelic series)","10.7 upbm affinity estimate (log intensity, higher = more binding, comparable within an allelic series)","10.9 upbm affinity estimate (log intensity, higher = more binding, comparable within an allelic series)","10.3 upbm affinity estimate (log intensity, higher = more binding, comparable within an allelic series)","11.2 upbm affinity estimate (log intensity, higher = more binding, comparable within an allelic series)","11.1 upbm affinity estimate (log intensity, higher = more binding, comparable within an allelic series)","11.1 upbm affinity estimate (log intensity, higher = more binding, comparable within an allelic series)","10.9 upbm affinity estimate (log intensity, higher = more binding, comparable within an allelic series)","10.9 upbm affinity estimate (log intensity, higher = more binding, comparable within an allelic series)","10.9 upbm affinity estimate (log intensity, higher = more binding, comparable within an allelic series)",,,,
